{
  "source": "PubChem BioAssay AID504660",
  "about": "(National Center for Advancing Translational Sciences (NCATS), 2011)",
  "note": "The whole screen tested about 360,000 compounds, of which about 3,700 (1%) were called active. Only a selection was taken, and actives are over-represented in it overall. A number with no mark means an inactive call. Rule as the data show it: active = activation above about 30%; inactive = the rest.",
  "data": [
    {"molecular_target": "D(1A) dopamine receptor (Homo sapiens) (UniProt P21728)", "sequence (P21728 whole entry, looked up)": "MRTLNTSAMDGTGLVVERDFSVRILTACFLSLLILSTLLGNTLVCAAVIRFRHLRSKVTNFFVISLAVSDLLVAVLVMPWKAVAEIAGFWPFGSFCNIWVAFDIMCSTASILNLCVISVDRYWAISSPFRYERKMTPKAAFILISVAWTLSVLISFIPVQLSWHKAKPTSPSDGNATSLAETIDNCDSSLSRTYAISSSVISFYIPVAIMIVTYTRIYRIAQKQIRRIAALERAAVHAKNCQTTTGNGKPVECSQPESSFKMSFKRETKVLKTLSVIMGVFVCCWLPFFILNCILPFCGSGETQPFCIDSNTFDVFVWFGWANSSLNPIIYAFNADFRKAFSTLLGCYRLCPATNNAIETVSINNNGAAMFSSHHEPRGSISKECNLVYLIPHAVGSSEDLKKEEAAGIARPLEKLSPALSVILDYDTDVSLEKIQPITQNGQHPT", "assay": "Allosteric Agonists of the Human D1 Dopamine Receptor: qHTS; also: 0% is about no effect", "conditions": "HEK293 T-REx D1 cells, calcium flux, agonist mode; at 2 µM; hits give high values", "description": "NIH Chemical Genomics Center [NCGC] NIH Molecular Libraries Probe Centers Network [MLPCN] MLPCN Grant: NS064831-01 Assay Submitter (PI): David Sibley Dopamine receptors (DARs) are involved in the etiology and/or therapy of a number of neuropsychiatric and endocrine disorders. For instance, all receptor-based antiparkinsonian drugs work via stimulating the D1 DAR subtype whereas all FDA-approved antipsychotic agents are antagonists of this receptor. […] There are three different types of allosteric modulators that we are seeking, two of which will stimulate or augment receptor signaling, allosteric agonists and potentiators, while the third, allosteric antagonists, will attenuate receptor signaling. The present primary screening assay measures compound agonism by tracking calcium flux in a […], inducible Hek293 Trex D1 cell line.\nFreshly passaged cells are plated in 1536 well black, clear bottom plates at a density of 4000 cells/well in 3 ul of complete media containing 1x tetracycline inducer. After an overnight incubation at […] in 5% CO2, cells are loaded with 2 ul of the no wash Calcium Assay Kit (ABD Bioquest) and incubated at room temperature for 30 to 90 minutes. Agonist read: A 10 cycle (1 second/cycle) baseline measurement is taken and then the FDSS online 1536 pintool delivers 23 nl of compound library (as well as dopamine controls) to the plate. The plate is measured for kinetically at 1 cycle/sec for 180 seconds and is considered to be the agonist portion of the assay (eg, compounds which activate a positive calcium response during this portion are flagged as potential agonists). Following the 180 second read, 1 ul of either an EC20 (positive modulation assay) or EC80 (negative modulation assay) is delivered by an onboard pipette head. Measurements are taken kinetically for an additional 180 seconds.", "values": [
      {"smiles": "COc1ccc(CNC(=O)C2CC(c3ccc(C(F)(F)F)cc3)=NO2)cc1", "note": "(centres undefined)", "activation": "16.3%"},
      {"smiles": "O=C(NCc1cc(C(F)(F)F)cc(C(F)(F)F)c1)C1CC(c2cccc(F)c2)=NO1", "note": "(centres undefined)", "activation": "44.2% (active)"},
      {"smiles": "COc1ccc(C2=NOC(C(=O)NCc3ccco3)C2)cc1OC", "note": "(centres undefined)", "activation": "1.23%"},
      {"smiles": "Cc1ccc(N(CC(=O)NCc2ccc(Cl)cc2)S(=O)(=O)N(C)C)cc1", "activation": "-0.642%"},
      {"smiles": "Cn1c(=O)c(C(=O)O)nn(-c2ccccc2)c1=O", "activation": "1.73%"},
      {"smiles": "COc1cccc(NC(=O)CSC2=Nc3ccccc3C3=NC(CC(=O)NC4CCCCC4)C(=O)N23)c1", "note": "(centres undefined)", "activation": "0.2%"},
      {"smiles": "CCCN(CCC)C(=O)C1CCCN(c2ncnc3c2nc2n3CCCCC2)C1", "note": "(centres undefined)", "activation": "-0.793%"},
      {"smiles": "COc1ccc(NC(=O)N2CCCn3nc(C)cc32)cc1OC", "activation": "-0.666%"},
      {"smiles": "COc1ccc(CNC(=O)CS(=O)Cc2nc(-c3cccc(C)c3)oc2C)cc1", "note": "(centres undefined)", "activation": "3.98%"},
      {"smiles": "Cc1ccc(-c2nc(CS(=O)CC(=O)NC3CCCC3)c(C)o2)cc1", "note": "(centres undefined)", "activation": "-0.511%"},
      {"smiles": "Cc1cccc(-c2nc(CS(=O)CC(=O)NC(C)CCc3ccccc3)c(C)o2)c1", "note": "(centres undefined)", "activation": "33.5% (active)"},
      {"smiles": "Cc1ccc(-c2nnc(Nc3cccc(Br)c3)c3ccccc23)cc1S(=O)(=O)NCC1CCCO1", "note": "(centres undefined)", "activation": "3.26%"},
      {"smiles": "Cc1cc2nc3c(=O)n(Cc4ccccc4)c(=O)[nH]c3nc2cc1N", "activation": "368% (active)"},
      {"smiles": "Cc1cc(OCC(=O)N(C)c2c(N)n(Cc3ccccc3)c(=O)[nH]c2=O)c(C(C)C)cc1Cl", "activation": "-0.311%"},
      {"smiles": "Cc1nc2c(c(=O)n1Cc1ccco1)c1nc3ccccc3nc1n2Cc1ccccc1", "activation": "0.836%"},
      {"smiles": "CCOCCCNC(=O)c1c(NC(=O)Cc2coc3ccc(C)cc23)sc2c1CCC2", "activation": "6.68%"},
      {"smiles": "CCOC(=O)c1ccc(-c2ccc(/C=C(\\C#N)C(=O)Nc3ccc(C)cc3)o2)cc1", "activation": "6.86%"},
      {"smiles": "Cc1ccc2nc(/C(C#N)=C/c3ccc(-c4ccc(C(=O)OC(C)C)cc4)o3)[nH]c2c1", "activation": "165% (active)"},
      {"smiles": "Cc1ccc2nc(/C(C#N)=C/c3ccccc3F)[nH]c2c1", "activation": "-1.08%"},
      {"smiles": "O=C(Nc1c(C(=O)N2CCN(c3ccc(F)cc3)CC2)oc2ccccc12)c1ccco1", "activation": "3.39%"},
      {"smiles": "COC(=O)c1cc(S(=O)(=O)N2CCN(c3cc(Cl)ccc3C)CC2)c[nH]1", "activation": "6.55%"},
      {"smiles": "O=C(O)C(c1ccccc1)N1C(=O)/C(=C\\c2ccc(-c3cccc(Cl)c3)o2)SC1=S", "note": "(centres undefined)", "activation": "33.5% (active)"},
      {"smiles": "O=C(NC(=S)Nc1cc(C(F)(F)F)ccc1N1CCOCC1)c1ccc(-c2cccc(Cl)c2)o1", "activation": "4.39%"},
      {"smiles": "CN=C1S/C(=C\\c2ccc(Sc3ccc(Cl)cc3)o2)C(=O)N1C", "activation": "-0.0809%"}
    ]}
  ]
}
